The results in this text go back to PubChem BioAssay AID488965 (Broad Institute, 2010).

In all, about 340,000 compounds went through this assay and about 210 (0.062%) were called active. Rule as the data show it: active = inhibition above about 30% (passing the limit was not always enough); inconclusive = no clear call, values can overlap the other calls. What follows is part of a selection rich in actives, with near analogues and random picks from the rest.

For the assay, the system named is PvdQ acylase [Pseudomonas aeruginosa LESB58]. Kind of assay: P. aeruginosa PvdQ acylase inhibitors, primary screen, biochemical, fluorescence, plate reader and imaging, single point (AID 488965).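 Also: 0% = vehicle neutral wells and 100% = reference inhibitor wells.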 The settings on record: purified PvdQ acylase, at 10 µM, hits give high values.
On to `Cc1ccc(S(=O)(=O)N[C@@H](Cc2ccccc2)C(=O)N2CCC(C(=O)N[C@H](C(=O)O)C(C)O)CC2)cc1` (some centres not stated), for which the inhibition (as a rule, the drop in the measured response relative to a control, in per cent) was -16.1% (inactive).

For `COc1ccc(/C(N)=N/OC(=O)CCCc2ccccc2)cc1`, the inhibition was 12.9% (inactive). With `CCOc1ccc(/C(O)=C2/C(=O)C(=O)N(Cc3cccnc3)C2c2ccc(N(C)C)cc2)c(C)c1` (configuration not stated), the inhibition is -1.75% (inactive).

On to `CC(C)=CCC/C(C)=C/C(=O)O`, for which the inhibition is -3.82% (inactive). For `CCc1ccccc1S(=O)(=O)Cc1ccc(C(=O)NCCc2ccccc2)o1` the value was -14.5% (inactive). Take `Cc1ccc(C(=O)Nc2nnc(C3=COCCO3)o2)cc1C`: the inhibition is -6.48% (inactive). As to `Cc1ccccc1N1CC(C(=O)Nc2ccc(S(=O)(=O)N3CCCC3)cc2)CC1=O` (configuration not stated), the inhibition was -17.2% (inactive). For `COc1ccccc1NC(=O)C(C)OC(=O)CC1CCCC1` (configuration not stated) the value was -15.2% (inactive). For `CC(=O)c1nn(-c2ccc(C)cc2)cc1C(=O)c1cccc(Br)c1`, the inhibition is -6.55% (inactive). In the case of `O=C(NCc1cccc(Cl)c1)C1CCC(=O)N(C2CC2)C1` (configuration not stated), the inhibition is 0.749% (inactive).

On to `O=C(NCC(=O)N(Cc1cccs1)C(C(=O)NC1CCCCC1)c1ccco1)c1cccs1` (configuration not stated), for which the inhibition was -5.29% (inactive). As to `Cc1ccc(C(c2sc3nc(C)nn3c2O)N2CCN(c3ccc(F)cc3)CC2)cc1` (configuration not stated), the inhibition was -4.54% (inactive). For `CC1(C)Oc2ccc(C(=O)N3CCOCC3)cc2N(CC(=O)Nc2ccccc2)C1=O` the value was -16.2% (inactive); for `CCn1nnnc1SCC(=O)Nc1ccc(N(C)C)cc1`, -8.46% (inactive). Take `CCOc1cc(/C=C2\SC(N3CCCC(C)C3)=NC2=O)ccc1O` (configuration not stated): the inhibition is -6.66% (inactive).

For the compound `O=C(/C=C/c1ccccc1Cl)Nc1ccc(S(=O)(=O)Nc2ncccn2)cc1`, the inhibition was -4.75% (inactive). For `CCC(C)(C)NC(=O)c1cc([N+](=O)[O-])ccc1N1CCCCC1` the value was 38.9% (active). In the case of `CCCCCN(C(=O)NC(=O)Nc1ccccc1OC)S(C)(=O)=O`, the inhibition was -5.97% (inactive). As for `CCOc1cc(C(=O)N(Cc2ccccc2)c2ccc(C)cc2)ccc1OCC(=O)N1CCOCC1`, the inhibition is -12.7% (inactive). `O=C1CN(C(=O)COC(=O)/C=C/c2ccc(F)cc2)c2ccccc2N1`: the inhibition was -0.579% (inactive). On to `CC(=O)Nc1ccc(C(=O)OCC(=O)Nc2ccc([N+](=O)[O-])cc2C(F)(F)F)cc1`, for which the inhibition is -15.1% (inactive).

For `Cc1ccc(CNC(=O)CC(NC(=O)c2ccccc2)c2ccccc2)cc1` (configuration not stated), the inhibition is -6.05% (inactive).

On to `CCOC(=O)c1cc2cc3ccccc3cc2oc1=O`, for which the inhibition was 65.9% (active). With `Cc1cc(NC(=O)Nc2ccccc2[N+](=O)[O-])no1`, the inhibition was 62.7% (active).

Consider `Cc1ccc(-c2csc(N3CCN(c4cc5c(cc4Cl)nc(-c4ccncc4)n5CCOCCO)CC3)n2)cc1`, for which the inhibition was 2.95% (inactive). Take `Cc1nc2nc(C)c(CCC(=O)N3CCN(c4ccccc4)CC3)c(C)n2n1`: the inhibition is -9.01% (inactive).

`COc1ccc(OCC(=O)NN2Cc3ccccc3C2=N)cc1`: the inhibition is 7.9% (inactive).

Turning to `Cc1cccn2c(CN(C)C3CCCc4ccccc43)c(C(=O)N3CCOCC3)nc12` (configuration not stated), the inhibition was -1.38% (inactive). In the case of `Cc1cc(C)c2c(NC(=O)C3CC3)nn(C)c2n1`, the inhibition was 3.4% (inactive). As to `COc1ccccc1C(=O)N(Cc1ccc(C)o1)C1CCS(=O)(=O)C1` (configuration not stated), the inhibition was -16.8% (inactive). For the compound `O=S(=O)(O)c1cc2onnc2c2ccccc12`, the inhibition was -19.4% (inactive). On to `Cc1c(NC(=O)c2c([N+](=O)[O-])cnn2C)c(=O)n(-c2ccccc2)n1C`, for which the inhibition was -9.74% (inactive). Regarding `NS(=O)(=O)c1ccc(NC(=S)N2CCCC2)cc1`, the inhibition is 9.11% (inactive). Take `CCOC(=O)N1CCC(Nc2c(NCCCN3CCN(CC)CC3)c(=O)c2=O)CC1`: the inhibition is -6.72% (inactive).

Consider `CC(C)(COC(=O)Nc1ccccc1)COC(=O)Nc1ccccc1`, for which the inhibition is 3.19% (inactive). In the case of `Cc1ccc(N2CC(C(=O)Nc3cc(Cl)ccc3-n3cncn3)CC2=O)cc1` (configuration not stated), the inhibition is -12.4% (inactive). For the compound `CC1=C(C(=O)Nc2cc(C)ccn2)C(c2cnn(C)c2)C2=C(CC(c3ccccc3)CC2=O)N1` (configuration not stated), the inhibition is -10.4% (inactive). For the compound `CCC(C(=O)NC1CCCC1)N(C(=O)Cn1nnc(-c2ccc(C)o2)n1)c1ccc(OC)c(OC)c1` (configuration not stated), the inhibition is -6.8% (inactive). Turning to `O=C(Nn1cnc2ccccc2c1=O)c1ccc([N+](=O)[O-])cc1Cl`, the inhibition was -2.92% (inactive). For `CCc1ccc(NC(=O)N2CCc3ccccc3C2)cc1`, the inhibition is -0.823% (inactive). For `O=C1C=C(c2cccc(Br)c2)C[C@@H](c2ccc(F)cc2)C1` the value was 63.4% (active). Regarding `O=C(c1cccs1)C1C(c2ccc(Br)cc2)NC(=S)NC1(O)C(F)(F)F` (configuration not stated), the inhibition is -1.76% (inactive). The value for `O=C1C=CC(=O)N1c1ccc(N2CCCCC2)cc1` was -13.5% (inactive); that for `O=C(N/C(=C/c1ccc(Cl)cc1)C(=O)N1CCCCC1)c1ccco1` was -10.7% (inactive).

For `CCOc1ccc(-c2noc(CCC(=O)NC3CCCC3)n2)cc1OC`, the inhibition is 3.89% (inactive). For `CCCCCC1CC(COc2ccccc2)OC1=O` (configuration not stated), the inhibition was 44.8% (active). In the case of `CO/N=C/c1cn(-c2ccc(Cl)cc2)nn1`, the inhibition was 49% (active). With `Cn1nccc1C(=O)N1CCCC(C(=O)c2ccc(Oc3ccccc3)cc2)C1` (configuration not stated), the inhibition was -15.6% (inactive). Regarding `O=C(Nc1ccc(F)cc1)c1cccnc1N1CCOCC1`, the inhibition was -0.858% (inactive). For `COc1ccc(C(O)(C2CCCCC2)C(CN2CCCC2)c2ccccc2)cc1` (configuration not stated) the value was -13.6% (inactive); for `O=C(c1ccccc1)c1ccc2nc(N3CCCCC3)c3nncn3c2c1`, -14.2% (inactive). As for `Cc1cc(Nc2ccc(Br)cc2F)n2ncnc2n1`, the inhibition was -0.336% (inactive). With `COc1ccc(NS(=O)(=O)c2cc(NC(=O)CC(=O)c3ccc([N+](=O)[O-])cc3)ccc2C)cc1`, the inhibition is -17.8% (inactive). In the case of `Cc1ccc2nc(SCC(=O)N3CCN(c4ccccc4)CC3)nc(=O)n2c1`, the inhibition was -4.06% (inactive).

On to `CN1CCN(CC(O)COCc2ccc3c(c2)OCO3)CC1` (configuration not stated), for which the inhibition is 13.9% (inactive). In the case of `Cc1ccccc1-n1nc(SCC(=O)O)sc1=S`, the inhibition is -9.08% (inactive). For the compound `Cc1oc(-c2ccccc2Cl)[n+]([O-])c1C`, the inhibition is -3.53% (inactive). With `Cc1nn(CCOc2ccc(Br)cc2)c(C)c1[N+](=O)[O-]`, the inhibition is -14% (inactive). For the compound `Cc1ccc(S(=O)(=O)N2CCCCC2)cc1C(=O)N(C)CC(=O)Nc1cccc(F)c1`, the inhibition is 2.44% (inactive). On to `O=C(O)CCC(=O)Nc1ccc(OCC2CCCO2)cc1` (configuration not stated), for which the inhibition was -5.22% (inactive). As for `O=C(c1ccc(-c2ccccc2)cc1)C1CCCN(C(=O)c2cncs2)C1` (configuration not stated), the inhibition was 46.5% (active). As for `CC(C(=O)Nc1ccccc1-c1ccccc1)N1CCOCC1` (configuration not stated), the inhibition was 4.97% (inactive).

Turning to `CCC1([N+](=O)[O-])COC(c2ccc(C)cc2)OC1` (configuration not stated), the inhibition is -3.75% (inactive).

On to `COc1cccc(C2=CC(=O)C[C@H](c3ccc(F)cc3)C2)c1OC`, for which the inhibition is -13.7% (inactive). Turning to `COc1ccc(-c2cc3ncccc3cn2)cc1`, the inhibition was 48.1% (active). The value for `COc1ccc(CNS(=O)(=O)c2ccc(NC(=O)N3CCCCC3)cc2)cc1` was 1.88% (inactive).

In the case of `COc1cccc(C2=CC(=O)C[C@H](c3ccc(OC)c(OC)c3)C2)c1`, the inhibition is -0.585% (inactive). Regarding `CN(C)c1ccc(/C=C/C(=O)c2ccc(C(C)(C)C)cc2)cc1[N+](=O)[O-]`, the inhibition was 7.14% (inactive).

As to `O=C(Nc1ccc(OCC(=O)N2CCOCC2)cc1)c1cc(F)c(F)cc1Cl`, the inhibition was -15.7% (inactive). Consider `CN(Cc1ccccc1F)C(=O)C(Cc1ccccc1)NC(=O)c1ccccc1` (configuration not stated), for which the inhibition was -5.25% (inactive).

Consider `COc1ccc(N2CCN(C(=O)CN3C(=O)COc4ccccc43)CC2)cc1`, for which the inhibition was -3.63% (inactive). Regarding `COc1ccc(-c2ocnc2C(=O)Nc2ccc3c(c2)CCC3)cc1`, the inhibition is 0.782% (inactive). Take `Cc1c(NC(=S)NC(=O)CCc2ccccc2)c(=O)n(-c2ccccc2)n1C`: the inhibition was -12.9% (inactive). With `COc1cc([C@H](Cc2ccccc2)NC(C)=O)oc(=O)c1`, the inhibition was -11.2% (inactive).

Take `COc1ccc(-c2[nH]ncc2CN(C)Cc2cccnc2)c(F)c1`: the inhibition was -16.1% (inactive). For `CC(OC(=O)CCc1nc(=O)c2ccccc2n1C)C(=O)NCc1ccc2c(c1)OCO2` (configuration not stated), the inhibition is 11.9% (inactive). As to `OCCn1c(-c2ccccc2)csc1=Nc1ccccc1`, the inhibition is -14.6% (inactive).

Take `COc1ccccc1NS(=O)(=O)c1ccc(C)c(C(=O)NCC(c2ccco2)N(C)C)c1` (configuration not stated): the inhibition is -1.08% (inactive). In the case of `O=C(CN(c1ccccc1)S(=O)(=O)c1ccc(Cl)cc1)Nc1ccccc1C(=O)N1CCCC1`, the inhibition is -7.63% (inactive). Regarding `O=C(CNC(=O)OCc1ccccc1)NC1CCCCNC1=O` (configuration not stated), the inhibition was -2.51% (inactive).

Turning to `C/C(=N\NC(=O)Cc1ccccc1[N+](=O)[O-])c1cccnc1`, the inhibition was -8.6% (inactive).

As to `Cn1cccc1C(C#N)c1ccccc1C#N` (configuration not stated), the inhibition was 56.5% (active). For `O=C(NCc1ccco1)/C(=C/c1cccc([N+](=O)[O-])c1)NC(=O)c1ccco1` the value was 5.34% (inactive); for `CC1CCCCC1NCC(=O)Nc1ccccc1C(=O)Nc1ccccc1` (configuration not stated), -4.86% (inactive); for `CCSc1nc2sc3c(c2c(=O)n1-c1ccc(C)cc1)CCN(C)C3`, -19.4% (inactive). For the compound `CN(C)c1ccc(/C=C/C(=O)c2ccc(O)cc2)cc1[N+](=O)[O-]`, the inhibition was -3.3% (inactive). As to `NC(=O)c1ncc(C(F)(F)F)cc1Oc1ccc(F)cc1`, the inhibition is -11.7% (inactive).

For `COc1ccccc1CN1CCCC(N2CCN(c3ccc(F)cc3)CC2)C1` (configuration not stated), the inhibition was -5.39% (inactive). For the compound `Cc1ccc(CNS(=O)(=O)CCNC(=O)c2ccccc2)cc1`, the inhibition is 0.203% (inactive). In the case of `CC(NC(=S)NNS(=O)(=O)c1ccc(C(C)(C)C)cc1)c1ccccc1` (configuration not stated), the inhibition was -8.37% (inactive).

For `Cc1cc(C)cc(NC(=O)C(c2ccccc2)N2CCN(CC(=O)N3CCCC3)CC2)c1` (configuration not stated), the inhibition was -12.8% (inactive). Turning to `Cn1cc(-c2ccccc2)cc(C#N)c1=O`, the inhibition is -0.186% (inactive).
